The record followed here is PubChem BioAssay (NCI).

Molecules are shown by their SMILES. Compounds without any hit were thinned out: in the full panel of roughly 83,000, 20% have a hit.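 Results are percent growth after 48 hours of single-concentration exposure. 100 means growth as in untreated cells, lower positive values show inhibition; negative values down to -100 show cell death.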 Activity calls are given as the source filed them. How the source made its calls: active means growth percent below 10; inactive means the rest.

Some test systems named below: RPMI-8226 leukemia; OVCAR-8 ovarian; OVCAR-5 ovarian; OVCAR-4 ovarian; SK-OV-3 ovarian; IGROV1 ovarian; OVCAR-3 ovarian; HS 578T breast; NCI/ADR-RES ovarian; SR leukemia.
Common to all, as to test: NCI-60 one-dose screen, 48 h (100 = growth as untreated, 0 = no growth, -100 = all killed)
What all share (settings): 10 µM unless noted

For `COc1cc2nc(-c3ccc(C#N)cc3)[nH]c(=O)c2cc1OC`, the growth was 135% (inactive) in the assay with RPMI-8226 leukemia; 102% (inactive) with OVCAR-8 ovarian; 102% (inactive) in the assay with OVCAR-5 ovarian; 113% (inactive) with OVCAR-4 ovarian; 112% (inactive) in the assay on SK-OV-3 ovarian; 113% (inactive) in the assay on IGROV1 ovarian. Further, the figures for the growth in the assay with OVCAR-3 ovarian, with HS 578T breast and with NCI/ADR-RES ovarian were 109% (inactive), 106% (inactive) and 98.7% (inactive), respectively.

With `COc1ccc(-c2nc(N/N=C/c3cccc(Br)c3)nc(N3CCOCC3)c2C#N)cc1`, the growth is 35.8% (inactive) in the assay with RPMI-8226 leukemia; 69.9% (inactive) with OVCAR-8 ovarian; 111% (inactive) in the assay on OVCAR-5 ovarian; 81.2% (inactive) with OVCAR-4 ovarian; 97.1% (inactive) with SK-OV-3 ovarian; 89.1% (inactive) with IGROV1 ovarian. Also, in the assay on OVCAR-3 ovarian, the growth is 74.6% (inactive).

Take `CN1CCN(c2cc(F)c(NC3=C(Cl)C(=O)c4ncccc4C3=O)c(F)c2)CC1`: the growth in the assay with RPMI-8226 leukemia was -20.7% (active); with OVCAR-8 ovarian, 1.95% (active); in the assay on OVCAR-5 ovarian it was -59.8% (active); with OVCAR-4 ovarian it was -99.2% (active); with SK-OV-3 ovarian, 82.7% (inactive); with IGROV1 ovarian, -90.4% (active). Also, the growth is -98.2% (active) in the assay with OVCAR-3 ovarian, -16.5% (active) with HS 578T breast and 37.9% (inactive) with NCI/ADR-RES ovarian.

As to `COc1ccc(C(=O)/C=C/c2c(OC)cc(OC)cc2OC)c(OC)c1`, the growth is 13% (inactive) in the assay with RPMI-8226 leukemia; 25.9% (inactive) in the assay on OVCAR-8 ovarian; 31.5% (inactive) in the assay on OVCAR-5 ovarian; 79.1% (inactive) in the assay with OVCAR-4 ovarian; 10.9% (inactive) in the assay with SK-OV-3 ovarian; 40.3% (inactive) in the assay with IGROV1 ovarian. Besides, the growth in the assay with OVCAR-3 ovarian was -33.3% (active); in the assay on HS 578T breast, 54.1% (inactive); in the assay with NCI/ADR-RES ovarian it was -21.9% (active).

With `NC(=O)c1cccc(-n2ccc3cc(NC(=O)Nc4cc(C(F)(F)F)cc(C(F)(F)F)c4)ccc32)n1`, the growth in the assay on SR leukemia was 44.3% (inactive); in the assay with OVCAR-8 ovarian, 37.2% (inactive); in the assay with OVCAR-5 ovarian, 72.4% (inactive); in the assay on OVCAR-4 ovarian it was 44% (inactive); in the assay with SK-OV-3 ovarian, 73.7% (inactive); with IGROV1 ovarian, 29.8% (inactive). Moreover, the growth was 39.1% (inactive) with OVCAR-3 ovarian, 38.6% (inactive) in the assay on HS 578T breast and 41.8% (inactive) in the assay with NCI/ADR-RES ovarian.

For the molecule `COc1ccc(/C=N/NC(=O)c2cccc3cc[nH]c23)cc1O`, the growth in the assay with RPMI-8226 leukemia is -19.4% (active); in the assay on OVCAR-8 ovarian, 48.8% (inactive); with OVCAR-5 ovarian, 87.8% (inactive); in the assay on OVCAR-4 ovarian, 49.6% (inactive); with SK-OV-3 ovarian, 26.1% (inactive); in the assay with IGROV1 ovarian it was 36.4% (inactive). In addition, the growth in the assay with OVCAR-3 ovarian was 1.58% (active); in the assay with HS 578T breast it was 15.2% (inactive); with NCI/ADR-RES ovarian, -7.64% (active).

As for `c1ccc(-c2nnc(Nc3ccc4c(c3)OCCO4)o2)c(NCc2ccncc2)c1`, the growth with SR leukemia was 10.9% (inactive); with OVCAR-8 ovarian, 20.2% (inactive); in the assay on OVCAR-5 ovarian, 32.2% (inactive); in the assay with OVCAR-4 ovarian it was 35.5% (inactive); in the assay on SK-OV-3 ovarian, -2.96% (active); with IGROV1 ovarian it was 28.5% (inactive). Moreover, the results for the growth with OVCAR-3 ovarian, in the assay on HS 578T breast and in the assay with NCI/ADR-RES ovarian were -36.9% (active), 64.4% (inactive) and 4.75% (active), respectively.

In the case of `COc1ccc(-c2cnnc3c(-c4cccc(C(F)(F)F)c4)cnn23)cc1`, the growth in the assay with RPMI-8226 leukemia was 45.8% (inactive); in the assay on OVCAR-8 ovarian, 19.6% (inactive); in the assay with OVCAR-5 ovarian, 81% (inactive); in the assay on OVCAR-4 ovarian, 35.7% (inactive); in the assay with SK-OV-3 ovarian, 15.1% (inactive); with IGROV1 ovarian, 64.1% (inactive). The growth is 26.4% (inactive) in the assay on OVCAR-3 ovarian, 20.1% (inactive) with HS 578T breast and 60.5% (inactive) in the assay on NCI/ADR-RES ovarian.

With `CSc1nnc2c(=O)n(C)c(=O)n(C)c2n1`, the growth was 75.8% (inactive) in the assay on RPMI-8226 leukemia; 106% (inactive) in the assay with OVCAR-8 ovarian; 100% (inactive) in the assay with OVCAR-5 ovarian; 105% (inactive) in the assay with OVCAR-4 ovarian; 103% (inactive) in the assay with SK-OV-3 ovarian; 101% (inactive) with IGROV1 ovarian. The growth is 144% (inactive) with OVCAR-3 ovarian, 86.6% (inactive) in the assay on HS 578T breast and 101% (inactive) in the assay with NCI/ADR-RES ovarian.

`Cn1c2c(Cl)c(Cl)ccc2c2cc(N)[nH]c(=O)c21`: the growth in the assay with RPMI-8226 leukemia was 94.9% (inactive); in the assay with OVCAR-8 ovarian, 73.7% (inactive); in the assay on OVCAR-5 ovarian, 66.2% (inactive); in the assay with OVCAR-4 ovarian, 87.2% (inactive); in the assay on SK-OV-3 ovarian, 92.2% (inactive); in the assay on IGROV1 ovarian it was 54.7% (inactive). In addition, the figures for the growth in the assay on OVCAR-3 ovarian, with HS 578T breast and in the assay on NCI/ADR-RES ovarian were 86.2% (inactive), 51.5% (inactive) and 74.6% (inactive), respectively.

In the case of `CNC(=O)NCC1OC(n2cnc3c(NC(=O)Nc4ccccc4)ncnc32)C(O[Si](C)(C)C(C)(C)C)C1O[Si](C)(C)C(C)(C)C` (configuration not stated), the growth is 20.2% (inactive) in the assay with RPMI-8226 leukemia; 32.9% (inactive) in the assay with OVCAR-8 ovarian; 69.2% (inactive) with OVCAR-5 ovarian; 29.6% (inactive) in the assay with OVCAR-4 ovarian; 77.5% (inactive) in the assay on SK-OV-3 ovarian; 52.5% (inactive) in the assay with IGROV1 ovarian. The growth in the assay with OVCAR-3 ovarian is -28.7% (active); with HS 578T breast, 61% (inactive); in the assay on NCI/ADR-RES ovarian, 31% (inactive).

On to `CCN(CCNc1cc(OC)cc2cccnc12)CCc1ccccc1`, for which the growth was 81.6% (inactive) in the assay with RPMI-8226 leukemia; 85.2% (inactive) in the assay on OVCAR-8 ovarian; 93.9% (inactive) with OVCAR-5 ovarian; 19.1% (inactive) with OVCAR-4 ovarian; 74.6% (inactive) in the assay with SK-OV-3 ovarian; 94.6% (inactive) in the assay on IGROV1 ovarian. The growth with OVCAR-3 ovarian was 79% (inactive); with HS 578T breast it was 85.6% (inactive); in the assay on NCI/ADR-RES ovarian, 81.1% (inactive).

For `Cc1c(C2=CCCCC2)c2ccccn2c1C(=O)c1cccc(S(=O)(=O)N2CCOCC2)c1`, the growth in the assay with RPMI-8226 leukemia was 46.9% (inactive); in the assay with OVCAR-8 ovarian, 94.9% (inactive); in the assay with OVCAR-5 ovarian, 106% (inactive); in the assay on OVCAR-4 ovarian it was 52.2% (inactive); with SK-OV-3 ovarian it was 92.6% (inactive); with IGROV1 ovarian, 75.7% (inactive). Also, the results for the growth with OVCAR-3 ovarian, in the assay on HS 578T breast and with NCI/ADR-RES ovarian were 73% (inactive), 75.8% (inactive) and 60.5% (inactive), respectively.

Take `O=S(=O)(c1cccc(NC2=Nc3cccc4cccc2c34)c1)N1CCCC1`: the growth was 48.8% (inactive) in the assay on RPMI-8226 leukemia; 83.7% (inactive) in the assay with OVCAR-8 ovarian; 100% (inactive) in the assay on OVCAR-5 ovarian; 46.9% (inactive) in the assay with OVCAR-4 ovarian; 84.1% (inactive) in the assay on SK-OV-3 ovarian; 80% (inactive) in the assay with IGROV1 ovarian. Further, the growth in the assay on OVCAR-3 ovarian was 84.3% (inactive); in the assay on HS 578T breast it was 76.8% (inactive); with NCI/ADR-RES ovarian it was 66% (inactive).

Turning to `CC(=O)CCSc1ccc(OC(C)=O)cc1`, the growth is 92.8% (inactive) in the assay with RPMI-8226 leukemia; 96.6% (inactive) with OVCAR-8 ovarian; 111% (inactive) in the assay with OVCAR-5 ovarian; 107% (inactive) in the assay with OVCAR-4 ovarian; 101% (inactive) with SK-OV-3 ovarian; 114% (inactive) in the assay with IGROV1 ovarian. The growth in the assay with OVCAR-3 ovarian is 104% (inactive); with HS 578T breast, 106% (inactive); in the assay with NCI/ADR-RES ovarian, 106% (inactive).

Consider `Clc1nc(Cl)c2ncn(CC3(Cn4cnc5c(Cl)nc(Cl)nc54)COC3)c2n1`, for which the growth in the assay on RPMI-8226 leukemia is -63.5% (active); in the assay with OVCAR-8 ovarian, -83.7% (active); in the assay on OVCAR-5 ovarian, -86% (active); with OVCAR-4 ovarian, -87.9% (active); in the assay with SK-OV-3 ovarian it was -99.8% (active); in the assay on IGROV1 ovarian, -93.3% (active). The values for the growth in the assay with OVCAR-3 ovarian, with HS 578T breast and with NCI/ADR-RES ovarian were -93.3% (active), -43.8% (active) and -57.4% (active), respectively.
